This note sets out measurements from PubChem BioAssay (NCI).

Common to all, as to assay: NCI-60 one-dose screen, 48 h (100 = growth as untreated, 0 = no growth, -100 = all killed)
Common to all, as to details: 10 µM unless noted

Assay [1] concerns DU-145 prostate.
Assay [2] relates to K-562 leukemia.
Assay [3] concerns MALME-3M melanoma.
In assay [4] the test system is MDA-MB-231 breast.
Assay [5] relates to RXF 393 renal.
The test system of assay [6] is SF-268 CNS.
Assay [7] has as its system SF-295 CNS.
Assay [8] relates to SF-539 CNS.
Assay [9] deals with UACC-257 melanoma.
For assay [10], the system named is M14 melanoma.

The structures appear in SMILES notation. The panel holds about 83,000 compounds, 20% with a hit somewhere; the sample as a whole holds those more often.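 Single-dose data. Exposure time 48 hours. Values below 10 considered active.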 Values without a mark were called inactive. The source made the active and inactive calls.

For `CCN(C(=O)N1CCN(c2cc3c(cc2F)c(=O)c(C(=O)O)cn3C2CC2)CC1)c1nc(-c2ccc(Cl)cc2)cs1`, the growth in [1] was 23.5%; in [2] it was 12.7%; in [3], 6.66% (active); in assay [4], -21.5% (active); in assay [5], 18.2%; in [6], 21.8%. Moreover, the growth in assay [7] was -0.18% (active); in [8], 11.8%; in [9], 12.9%; in [10] it was 23%.

For `COc1cc(-c2nc3cc(Cl)c(Cl)cc3[nH]2)ccc1OCC(=O)N=Nc1c(O)[nH]c2ccc([N+](=O)[O-])cc12`, the growth is 105% in [1]; 46.1% in assay [2]; 77.4% in assay [3]; 71.9% in [4]; 101% in [5]; 81.4% in assay [6]. Further, the growth was 101% in [7], 81.7% in [8], 106% in [9] and 80.8% in assay [10].

With `C=C(C)[C@@H]1CC[C@]2(C(=O)N3CCN(C)CC3)CC[C@]3(C)[C@H](CC[C@@H]4[C@@]5(C)CC(=C/c6ccncc6)/C(=N/O)C(C)(C)[C@@H]5CC[C@]43C)[C@@H]12`, the growth in assay [1] was 77.1%; in [2], 34.4%; in assay [3] it was 87.4%; in assay [4], 65.7%; in assay [5], 71.9%; in assay [6], 63%. Besides, the growth was 91.6% in assay [7], 83.6% in assay [8], 85.8% in assay [9] and 94.5% in [10].

`COC(=O)/C=C1/SC(=Nc2ccc(C)cc2)N(CCc2c[nH]c3ccc(O)cc23)C1=O`: the growth in [1] was 26.9%; in [2], 11.8%; in assay [3], 77.4%; in assay [4] it was 59.3%; in [5], 47.7%; in assay [6], 56.3%. The growth is 76.8% in assay [7], 42.9% in assay [8], 50.2% in [9] and 34.1% in assay [10].

In the case of `O=C(CSc1nc2ccc([N+](=O)[O-])cc2[nH]1)Nc1cccc(C(F)(F)F)c1`, the growth in [1] is 30.6%; in assay [2], 13.6%; in [3], -0.63% (active); in [4], 38.5%; in assay [5], 44.7%; in [6], 24.3%. Further, the growth is 33% in assay [7], 36.5% in assay [8], 14.3% in assay [9] and 27.6% in [10].

Turning to `CC(=O)N(N=Nc1ccccc1)c1cccc2ccccc12`, the growth in assay [1] was 9.87% (active); in assay [2], 89.5%; in [3], 128%; in [4], 78.2%; in [5] it was 89.6%; in [6], 92.8%. The growth in assay [7] is 68.2%; in [8], 111%; in assay [9], 103%; in [10], 90.9%.

Regarding `C=CCn1c(SCC(=O)Nc2ccc(C(=O)/C=C/c3ccc(Cl)cc3)cc2)nnc1-c1cc(-c2ccc(S(N)(=O)=O)cc2)nc2ccccc12`, the growth is 104% in assay [1]; 71.1% in assay [2]; 93.3% in assay [3]; 90% in assay [4]; 80.2% in [5]; 74.8% in [6]. Further, the growth was 97.5% in assay [7], 87% in [8], 99.8% in assay [9] and 92.2% in assay [10].

Turning to `CN1C(=O)/C(=C/c2ccc(C(=O)Nc3ncc(Cc4ccc(Cl)cc4)s3)cc2)SC1=S`, the growth is 47.1% in [1]; 38.4% in assay [2]; 50.9% in assay [3]; 58% in assay [4]; 48.3% in assay [5]; 56.8% in assay [6]. Further, the growth in assay [7] is 33%; in assay [8] it was 47.3%; in assay [9] it was 67.1%; in assay [10], 16.3%.

Take `C=CCn1c(SCC(=O)NCc2cc(C)c(O)c(C)c2)nc2ccc(Cl)cc2c1=O`: the growth was 105% in assay [1]; 58.6% in [2]; 98.8% in [3]; 111% in assay [4]; 98.6% in assay [5]; 99.2% in assay [6]. Further, the growth in assay [7] is 91.1%; in assay [8], 101%; in assay [9], 102%; in assay [10], 115%.

For `CC(C)(C)[Si](C)(C)O[C@H]1C(=O)C=CN2CC=C[C@@H]12`, the growth was 108% [100 µM] in assay [1]; 105% [100 µM] in assay [2]; 106% [100 µM] in assay [3]; 105% [100 µM] in assay [4]; 109% [100 µM] in assay [5]; 101% [100 µM] in assay [6]. For the same compound, the growth is 94.1% [100 µM] in [7], 99.4% [100 µM] in assay [8], 93.6% [100 µM] in assay [9] and 108% [100 µM] in [10].

With `O=C(Nn1c2c(sc1=NCc1ccccc1)C(=O)c1ccccc1C2=O)c1cc2ccc1CCc1ccc(cc1)CC2`, the growth in [1] is 88.8%; in assay [2] it was 48.8%; in [3], 5.52% (active); in assay [4], 40.4%; in assay [5] it was 60.3%; in [6], 58.6%. Further, the growth is 94.8% in assay [7], 87.5% in [8], 52.6% in assay [9] and 19.3% in assay [10].

`CC(=O)n1nc(C(=O)OC(C)C)c2cc(C)c(C)cc21`: the growth in [1] was 105%; in [2], 91.1%; in assay [3], 95%; in assay [4] it was 102%; in assay [5] it was 118%; in assay [6], 102%. Moreover, the growth in assay [7] is 89.8%; in assay [8], 107%; in assay [9], 92.3%; in assay [10], 93.7%.

Regarding `CC1(C)CC2=C3C=C[C@@H]4[C@@]5(C)CCC(=O)C(C)(C)[C@@H]5CC[C@@]4(C)[C@]3(C)CC[C@@]2(C(=O)O)CC1=O`, the growth in assay [1] was 97.2%; in assay [2] it was 92.1%; in assay [3] it was 39.1%; in [4], 75.3%; in assay [5] it was 54.8%; in [6], 53.3%. In addition, the growth in assay [7] was 75.3%; in assay [8], 65.7%; in assay [9], 43.2%; in assay [10] it was 46.8%.

Consider `O=C1/C(=C\c2cn(-c3ccccc3)nc2-c2ccc(-c3cccs3)cc2)CCc2ccccc21`, for which the growth in [1] was 85.8%; in assay [2], 17.6%; in assay [3], 65.4%; in [4], 67.5%; in [5] it was 58.1%; in [6] it was 70.5%. The growth was 54.8% in assay [7], 72% in assay [8], 83.3% in [9] and 39.1% in [10].

Consider `C=C1C(=O)O[C@H]2[C@H]1CC/C(COC(=O)CCSCCC(=O)OC/C1=C/CC[C@@]3(C)O[C@H]3[C@H]3OC(=O)C(=C)[C@@H]3CC1)=C\CC[C@@]1(C)O[C@@H]21`, for which the growth was 20.1% in [1]; 2.89% (active) in [2]; -13.7% (active) in assay [3]; -52.1% (active) in [4]; -95.3% (active) in assay [5]; 24.2% in assay [6]. Also, the growth in [7] is 62.7%; in [8], -15.1% (active); in assay [9], -13.7% (active); in assay [10], -12% (active).

`CCCNC(=O)Oc1ccc(/C(=C(/C)Cc2ccc(OC)cc2)c2ccc(OCCCN(C)C)cc2)cc1`: the growth in assay [1] is 94.9%; in assay [2], 15.3%; in [3], 82.9%; in assay [4], 89.9%; in assay [5], 74.7%; in assay [6] it was 84%. The growth was 88.2% in [7], 97.8% in assay [8], 99.2% in assay [9] and 71.8% in [10].

Take `O=C(Nc1cc(Cl)ccc1O)c1ccc(Nc2ccnc(C(F)(F)F)c2)cc1`: the growth is 42.9% in assay [1]; 5.89% (active) in [2]; 60.5% in assay [3]; 68.1% in [4]; 98.9% in assay [5]; 69.1% in [6]. Also, the growth in assay [7] was -7.57% (active); in assay [8] it was 80.4%; in [9], 78%; in assay [10], 46.8%.

As for `O=C1c2cccc(NCCN=Cc3cc(O)ccc3O)c2C(=O)c2c(NCCN=Cc3cc(O)ccc3O)cccc21`, the growth in assay [1] is -68.5% (active); in assay [2], -94.8% (active); in assay [3], -24.6% (active); in [4] it was -41% (active); in assay [5], -34.2% (active); in assay [6], -34.9% (active). Also, the growth was -23.6% (active) in assay [7], -8.67% (active) in [8], 57.9% in [9] and -4.47% (active) in [10].

Take `CC1=C(CCC(C)N(C)Cc2ccc(OCCCN3CCCC3)cc2)C(C)(C)CCC1` (stereo not given): the growth in assay [1] is 65.3%; in assay [2], -22.2% (active); in assay [3], -89.4% (active); in [4], -43.6% (active); in [5], -37.5% (active); in assay [6], 48.2%. The growth in assay [7] was -4.45% (active); in [8] it was -79% (active); in [9], -74.3% (active); in assay [10], -77.2% (active).

In the case of `Clc1ccc(Nc2nnc(COc3ccccc3)c3ccccc23)cc1`, the growth in assay [1] is 10.4%; in [2], 2.77% (active); in assay [3] it was -13.5% (active); in [4], 11.4%; in [5], -5.93% (active); in [6], 13.2%. In addition, the growth is -1.11% (active) in [7], 8.42% (active) in assay [8], -24.9% (active) in [9] and -9.99% (active) in assay [10].

`C#CCn1cnc2c(Nc3cccc(NC(=O)C=C)c3)ncnc21`: the growth in assay [1] was 86.4%; in [2], 72.7%; in assay [3], 78.9%; in assay [4], 80%; in assay [5] it was 85.2%; in assay [6] it was 63.4%. Further, the growth was 80.5% in [7], 66.8% in [8], 75.6% in assay [9] and 76.6% in [10].

Turning to `N#CC1=C(N)Oc2c(sc3c(Br)cccc23)C1c1ccc(F)cc1` (stereo not given), the growth in assay [1] is 24.1%; in assay [2], 9.02% (active); in assay [3], 49.4%; in assay [4], 16.9%; in assay [5], -2.88% (active); in assay [6] it was 25.5%. Further, the growth in assay [7] is 5.32% (active); in assay [8], -27.1% (active); in [9], 74.1%; in assay [10] it was 9.58% (active).

Turning to `CCOC(=O)c1c(C)nc2c(c1N)CC(=O)N2Cc1cc(F)cc(Cl)c1`, the growth in assay [1] was 94.5%; in assay [2], 95.2%; in [3], 108%; in assay [4] it was 87.5%; in assay [5] it was 92.4%; in assay [6], 95.8%. The growth in assay [7] is 85.9%; in assay [8], 94.2%; in assay [9], 82%; in assay [10] it was 101%.

For the compound `N#C/C(=C\c1ccc(Br)cc1)n1nnc2ccc(F)cc21`, the growth in assay [1] was 15.3%; in [2], 3.46% (active); in [3] it was -22.6% (active); in assay [4] it was -11.4% (active); in assay [5], -41% (active); in [6], 42.5%. Besides, the growth was 44% in [7], -24.3% (active) in assay [8], 6.2% (active) in assay [9] and -42.3% (active) in assay [10].

For the compound `Cn1c(=O)c2c(nc(NC3=NS(=O)(=O)c4ccccc43)n2CC(=O)N2CCc3ccccc32)n(C)c1=O`, the growth is 106% in assay [1]; 114% in [2]; 103% in assay [3]; 94.3% in [4]; 92.7% in assay [5]; 97.5% in [6]. Further, the growth is 105% in assay [7], 98.1% in assay [8], 94.9% in assay [9] and 89.1% in assay [10].

Regarding `CCN1CC(=O)N(/N=C2\C(=O)Nc3ccccc32)C1=S`, the growth in assay [1] is 112%; in [2], 106%; in [3], 91%; in [4], 88.5%; in assay [5], 76.5%; in assay [6] it was 103%. Besides, the growth in assay [7] is 96.6%; in [8], 94.1%; in assay [9], 103%; in [10], 86%.
